A3A deaminase: blocks human APOBEC3A ssDNA deamination | P31941 | recombinant A3A, FAM/TAMRA ssDNA deamination fluorescence | inhibition, % at 20 µM | 0.41% of 330,000 active;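 active = at least 40% inhibition at 20 µM here, with at most 30% in a related deaminase screen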;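 note: plate controls were A3A with DMSO for no effect and wells lacking A3A enzyme for full effect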
Target sequence (P31941 whole entry, looked up): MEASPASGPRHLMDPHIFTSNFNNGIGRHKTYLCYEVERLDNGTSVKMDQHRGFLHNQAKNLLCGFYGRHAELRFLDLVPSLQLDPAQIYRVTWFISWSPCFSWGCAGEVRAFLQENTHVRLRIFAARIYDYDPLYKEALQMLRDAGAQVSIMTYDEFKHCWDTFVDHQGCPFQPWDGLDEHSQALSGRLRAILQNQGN
APOBEC3G inh: blocks human APOBEC3G single-stranded DNA deamination. Q9HC16. recombinant A3G, ssDNA deamination FAM/TAMRA fluorescence. inhibition, % at 20 µM. 0.28% of 330,000 active. AID 493012;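 active = inhibition of at least 40% at 20 µM, with no more than 30% in the related APOBEC3A deaminase screen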;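 note: plate controls were DMSO wells with A3G for no effect and wells lacking A3G enzyme for full effect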
Target sequence (Q9HC16 whole entry, looked up): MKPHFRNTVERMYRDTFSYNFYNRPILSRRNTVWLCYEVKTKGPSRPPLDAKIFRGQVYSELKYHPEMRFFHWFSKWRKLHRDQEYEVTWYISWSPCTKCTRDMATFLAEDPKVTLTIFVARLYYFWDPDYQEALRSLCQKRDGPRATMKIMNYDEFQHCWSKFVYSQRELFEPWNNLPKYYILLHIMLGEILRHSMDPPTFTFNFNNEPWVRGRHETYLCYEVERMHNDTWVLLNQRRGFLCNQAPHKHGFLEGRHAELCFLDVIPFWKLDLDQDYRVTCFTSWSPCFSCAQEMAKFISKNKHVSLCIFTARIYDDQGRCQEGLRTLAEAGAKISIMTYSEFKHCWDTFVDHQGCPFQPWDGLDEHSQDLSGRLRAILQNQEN
GC-A act: GC-A (human) enzyme activation. P16066. HEK293 GC-A cells, cGMP TR-FRET, EC30 ANP; 0% at EC30 ANP, 100% saturating ANP. activation, % at 10 µM. 0.14% of 370,000 active; in the data active = activation above about 40%
GC-B act: GC-B (human) receptor activation | P20594 | HEK293-GC-B cells, CNP EC30, cGMP TR-FRET; 0% at EC30 CNP, 100% saturating CNP | activation, % at 10 µM | 0.11% of 370,000 active | AID 1920062;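 active = activation at 10 µM reaching about 35% in either raw or pattern-adjusted values, limit read from the data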
FAS-TE inh: blocks the thioesterase domain of human fatty acid synthase | inhibition, % at 15 µM | AID 602261 | recombinant FAS-TE, OMFH fluorogenic substrate, fluorescence endpoint | 0.67% of 360,000 active;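 active = compounds whose normalised, plate-corrected inhibition of enzyme fluorescence in the single-dose primary screen is 50% or more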;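 note: 0% = DMSO with enzyme and 100% = substrate without enzyme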
FAS-TE inh conf: confirmation of human fatty acid synthase thioesterase inhibitors | shares compounds with FAS-TE inh | recombinant FAS-TE, OMFH fluorogenic substrate, fluorescence | inhibition, % at 15 µM | 45% of 2,300 active | AID 624325;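 active = compounds inhibiting the enzyme by at least 50% at 15 µM in any one of the replicates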;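 note: 0% = enzyme with DMSO only and 100% = wells lacking enzyme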
* hit, by the source's call; . = no result shown. Hits are enriched below; roughly 1.4% of the tested compounds scored in any of these assays.

SMILES	A3A deaminase	APOBEC3G inh	GC-A act	GC-B act	FAS-TE inh	FAS-TE inh conf
CN(C)c1cccc(-c2ccnc(N3CCC(C(N)=O)CC3)n2)c1	.	.	2	-8	.	.
COc1ccc(C(=O)O)cc1NC(=S)NC(=O)c1ccc(-c2ccc(Cl)cc2)o1	-3	-10	7	4	58*	66*
N#Cc1cc2ccc(N3CCOCC3)cc2cc1C#N	0	0	1	-5	74*	62*
Cc1ccc(S(=O)(=O)N2[C@@H](c3ccc(C(C)(C)C)cc3)C(C(=O)O)=CC[C@H]2c2ccc(Cl)c(Cl)c2)cc1	2	-1	-4	0	55*	33
C[C@H]1CN(S(=O)(=O)C(C)(C)C)[C@@H](CCO)/C1=C\CCO	.	.	3	0	.	.
CCc1ccc(C(O)c2ncc(-c3cccc(C(F)(F)F)c3)[nH]2)cc1 (stereo not drawn)	.	.	-2	-4	27	.
COC(=O)[C@]12C[C@H](CC(=O)NCCCCc3ccccc3)C(=O)N(Cc3ccc4c(c3)OCO4)C1=C[C@H](C(C)C)O[C@@H]2C1CC1	.	.	-3	-6	.	.
CCn1cnc2c1c(=O)n(CC(=O)OC)c(=O)n2Cc1ccccc1	0	-2	4	12	-4	.
Cc1ccc(S(=O)(=O)N2CCN(c3ccnc4cc(Cl)ccc34)CC2)cc1	-1	-10	-2	-2	64*	1
O=C(OCc1ccc([N+](=O)[O-])cc1)C1CCN(S(=O)(=O)c2ccccc2)CC1	1	-3	-1	-1	60*	60*
Cc1ccc([N+](=O)[O-])cc1NC(=O)CN(C1CCCCC1)S(=O)(=O)c1ccc(Cl)cc1	.	.	-9	-18	54*	19
Cc1cc(-c2ccc(/C=N/n3cnnc3)o2)c(C)c([N+](=O)[O-])c1	4	-6	-4	-6	60*	39*
Cc1cc(C)c(CN2CCN(C(=O)Cn3cc(C)c(=O)[nH]c3=O)CC2)c(C)c1	.	.	2	-3	.	.
Cc1cc2c(=Cc3ccc(N(C)C)cc3)c3ccccc3n2[n+]1C	.	.	-17	-23	-1	.
COc1cccc(N2CCc3c(C)nc4ccc(Cl)cc4c32)c1	.	.	-38	-10	8	.
O=C1[C@H]2[C@@H](c3ccc(F)cc3)N3C(=O)N(c4cccc(Cl)c4)C(=O)[C@@]3(Cc3ccc(Cl)cc3)[C@H]2C(=O)N1C1CCCCC1	1	3	-4	-7	86*	19
C[C@@H]1CN([C@@H](C)CO)C(=O)CCCn2cc(nn2)CO[C@H]1CN(C)C(=O)Nc1ccc(F)cc1	.	.	1	1	.	.
Cc1c([N+](=O)[O-])cc(C(=O)Nc2ccc(Cc3ccncc3)cc2)cc1[N+](=O)[O-]	-2	-3	-1	-7	63*	51*
CC(C)C[C@H]1COc2cccc(N3CCCC3)c2S(=O)(=O)N1C	.	.	-2	-4	.	.
Cc1cc(Br)ccc1NC(=O)C(C)c1ccc([N+](=O)[O-])cc1 (stereo not drawn)	-2	-8	-4	-11	56*	51*
CCOC(=O)c1c(NC(=O)c2ccc(N3C(=O)[C@@H]4[C@H](C3=O)[C@H]3C=C[C@@H]4C3)cc2)sc2c1CCCC2	3	-9	-6	-3	62*	9
N#CCCSc1nc(N2CCOCC2)c2c(c1C#N)CCCC2	-1	-2	-57	-22	55*	62*
CCCCCN1CCCCC(NC(=O)c2ccccc2OC)C1=O (stereo not drawn)	.	.	-2	-1	.	.
COc1cc(O)c2c(c1)OC(c1ccc(O)cc1)CC2=O (stereo not drawn)	-1	-7	0	-4	8	.
O=C(CNC(=O)c1ccc2c(c1)OCO2)N/N=C/c1cccc([N+](=O)[O-])c1	4	0	1	-7	55*	30
SMILES	A3A deaminase	APOBEC3G inh	GC-A act	GC-B act	FAS-TE inh	FAS-TE inh conf
CCN1C(=O)[C@H]2[C@@H](c3ccc(-c4ccc(F)cc4)c(OC)c3)N[C@@](Cc3ccccc3)(C(=O)OC)[C@H]2C1=O	0	-4	-1	-2	90*	37
COc1ccc(-c2cc([N+](=O)[O-])ccc2OCC(=O)N(C)CC(=O)Nc2ccc(C)cc2)cc1	-1	-4	-5	-3	60*	64*
O=C1N[C@@H](Cc2ccccc2)C(=O)N2[C@H]1C[C@]1([C@]34C[C@H]5C(=O)N[C@@H](Cc6ccccc6)C(=O)N5[C@H]3N(S(=O)(=O)c3ccccc3)c3ccccc34)c3ccccc3N(S(=O)(=O)c3ccccc3)[C@H]21	0	6	1	1	77*	4
O=c1c2ccccc2c(C=Nc2cccc(S(=O)(=O)NC3=NCCCCC3)c2)c(O)n1Cc1ccccc1	7	1	-2	0	65*	5
Cc1cc(C)c(NC(=O)COC(=O)c2cccc3c2C(=O)c2ccccc2C3=O)c(C)c1	0	-2	5	4	8	.
O=C1OCCN1C(=O)[C@H]1[C@H](c2ccccc2)C(c2ccccc2)=NN1c1ccc(Br)cc1	1	-1	-4	0	90*	41
Cc1ccc(C(=O)CSc2nc3cc(S(=O)(=O)N4CCOCC4)ccc3o2)cc1	-9	-6	-5	0	18	.
Cn1cc([N+](=O)[O-])c(C(=O)Nc2ccc(C3CCCCC3)cc2)n1	-3	-8	2	-1	52*	49
CN(C)c1ccc(P(=O)(Nc2ccc([N+](=O)[O-])cc2)N2CCOCC2)c(NC(=O)c2cccs2)c1 (stereo not drawn)	-1	-2	0	-10	54*	35
Cc1c(OCc2nn[nH]n2)ccc2c(-c3ccccc3)cc(=O)oc12	2	-4	-2	1	76*	86*
COc1ccc(/C=C(\NC(=O)c2ccc(C)cc2)C(=O)NCCN2CCOCC2)cc1	-2	-5	5	-12	0	.
COc1cc(/C=N/n2c(-c3ccccc3)n[nH]c2=S)ccc1O	-4	32	-4	-2	-5	.
O=C(COC(=O)c1ccc(Cl)c([N+](=O)[O-])c1)NC1CCCC1	-4	-8	-4	-1	74*	65*
CC(C)OC(=O)/C(C#N)=C/c1ccc(-c2ccc(SC(F)F)cc2)o1	-2	-4	1	-1	61*	9
CCN(CC)c1ccc(C=Nc2ccc(C)cc2C)c(O)c1	-4	-8	7	-1	15	.
COc1ccc(OC)c(NC(=O)CCCc2ccccc2)c1	-1	-7	4	0	4	.
COc1ccc(NC(=O)Nc2cccc3c2O[C@H](CN(C)C(=O)NC2CCCCC2)[C@@H](C)CN([C@H](C)CO)C3=O)cc1	-5	-8	-1	-4	78*	71*
CCCN1CCCCC(NC(=O)COCc2ccccc2)C1=O (stereo not drawn)	.	.	5	-3	.	.
C=CCN1[C@@H](C)COc2cccc(N3CCSCC3)c2S1(=O)=O	.	.	-4	-3	.	.
Cc1ccc(S(=O)(=O)N2CCN(Cc3ccccc3)CC2)c(C)c1N(C)S(=O)(=O)c1ccccc1	3	-2	1	1	52*	13

Screening data from PubChem.
